Source: PubChem BioAssay (Tox21)
Records with an inconclusive call do not appear. Calls of active or inactive are those of the source. Unless noted, the call rests on the fitted dose curve; in most records, active means well fitted curve in the direction sought with a large enough effect in the repeat runs; inconclusive means weak or mixed curves; inactive means no such curve, though single readings can be large; an effect the other way counts as inactive or inconclusive.

Legend:
[1] = qHTS assay to identify small molecule agonists of the peroxisome proliferator-activated receptor delta (PPARd) signaling pathway - cell viability counter screen (AID 743211); further: on the % scale 0 is the no-effect control and ±100 the full control effect; nearly all actives have a fitted effect of over 55% in size
Method in brief: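 PPARd-bla HEK293H cells (3000/well) were pre-incubated 5 h at 37 C, then exposed to compound for 17 h at 37 C. After 2 h with LiveBLAzer substrate, CellTiter-Glo was added to the same wells; luminescence read after 30 min at room temperature.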

[2] = molecular target: Peroxisome proliferator-activated receptor delta (Homo sapiens) (UniProt Q03181); assay: qHTS assay to identify small molecule agonists of the peroxisome proliferator-activated receptor delta (PPARd) signaling pathway (AID 743212; calls by dose curve; further: on the % scale 0 is the no-effect control and ±100 the full control effect)
Chain of Peroxisome proliferator-activated receptor delta (Homo sapiens) (Q03181 whole entry, looked up): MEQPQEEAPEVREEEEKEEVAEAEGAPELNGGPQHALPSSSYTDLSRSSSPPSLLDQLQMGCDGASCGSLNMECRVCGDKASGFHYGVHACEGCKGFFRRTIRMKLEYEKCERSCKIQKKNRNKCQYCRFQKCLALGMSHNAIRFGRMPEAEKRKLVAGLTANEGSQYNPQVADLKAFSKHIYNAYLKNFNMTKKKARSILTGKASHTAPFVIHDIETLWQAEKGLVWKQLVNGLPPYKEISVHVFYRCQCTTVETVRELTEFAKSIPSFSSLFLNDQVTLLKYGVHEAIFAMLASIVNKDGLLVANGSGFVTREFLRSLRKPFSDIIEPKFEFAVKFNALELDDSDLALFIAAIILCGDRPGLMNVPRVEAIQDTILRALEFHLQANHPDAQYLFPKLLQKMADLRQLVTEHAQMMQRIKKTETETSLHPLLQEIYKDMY
Method in brief: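 HEK293H UAS-bla reporter cells, human PPARd system; compounds delivered in DMSO after 5 h plating, then at 37 C. Beta-lactamase FRET read, 2 h RT substrate step.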

[3] = qHTS assay to identify small molecule antagonists of the peroxisome proliferator-activated receptor delta (PPARd) signaling pathway - cell viability counter screen (AID 743213); further: on the % scale 0 is the no-effect control and ±100 the full control effect; nearly all actives have a fitted effect of over 50% in size
Method in brief: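 Agonist-stimulated (L165041, 300 nM final) HEK293H PPARd UAS-bla cells are exposed to compounds for 17 h at 37 C, and ATP-based luminescence (CellTiter-Glo) from the same wells reports cytotoxicity.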

[4] = qHTS assay to identify small molecule agonists of the farnesoid-X-receptor (FXR) signaling pathway - cell viability counter screen (AID 743218); further: on the % scale 0 is the no-effect control and ±100 the full control effect; nearly all actives have a fitted effect of over 45% in size
Method in brief: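 Parallel cytotoxicity test: compound-treated (16 h, 37 C) HEK 293T FXR-bla reporter cells were lysed with CellTiter-Glo and luminescence recorded.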

[5] = molecular target: Bile acid receptor (Homo sapiens) (UniProt Q96RI1); assay: qHTS assay to identify small molecule agonists of the farnesoid-X-receptor (FXR) signaling pathway (AID 743220; active means well fitted activation curve with a large enough effect in the signal ratio in the repeat runs, not every such curve was filed as active; the % refers to the signal ratio; further: on the % scale 0 is the no-effect control and ±100 the full control effect)
Chain of Bile acid receptor (Homo sapiens) (Q96RI1 whole entry, looked up): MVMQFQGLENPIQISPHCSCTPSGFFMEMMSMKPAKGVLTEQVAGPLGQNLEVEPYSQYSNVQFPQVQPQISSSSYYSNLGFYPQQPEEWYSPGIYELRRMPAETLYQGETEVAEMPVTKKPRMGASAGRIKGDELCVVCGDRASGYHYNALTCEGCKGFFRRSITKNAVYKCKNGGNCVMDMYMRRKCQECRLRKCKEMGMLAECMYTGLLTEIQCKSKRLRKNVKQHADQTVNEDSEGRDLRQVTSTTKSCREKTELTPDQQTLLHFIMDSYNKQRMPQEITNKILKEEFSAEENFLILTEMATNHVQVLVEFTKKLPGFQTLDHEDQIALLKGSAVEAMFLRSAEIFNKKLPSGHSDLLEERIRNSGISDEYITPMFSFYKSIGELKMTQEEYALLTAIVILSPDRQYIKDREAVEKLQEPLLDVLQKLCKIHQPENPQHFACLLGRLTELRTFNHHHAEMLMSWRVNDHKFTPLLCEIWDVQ
Method in brief: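 Beta-lactamase reporter under UAS control in GeneBLAzer FXR HEK 293T cells (5000/well) measured with LiveBLAzer FRET substrate after 2 h at room temperature. Compound exposure lasted 16 h at 37C.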

[6] = qHTS assay to identify small molecule antagonists of the farnesoid-X-receptor (FXR) signaling pathway - cell viability counter screen (AID 743221; active means well fitted cell-killing curve with a large enough effect in the repeat runs, not every such curve was filed as active; further: on the % scale 0 is the no-effect control and ±100 the full control effect; nearly all actives have a fitted effect of over 50% in size)
Method in brief: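 GeneBLAzer FXR-UAS-bla HEK 293T cells, compound plus chenodeoxycholic acid (50 uM final), 16 h at 37 C. CellTiter-Glo added to the same wells after the beta-lactamase read; luminescence read after 30 min at room temperature as viability.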

[7] = molecular target: Vitamin D3 receptor (Homo sapiens) (UniProt P11473); assay: qHTS assay to identify small molecule agonists of the vitamin D receptor (VDR) signaling pathway (AID 743222; calls by dose curve; further: on the % scale 0 is the no-effect control and ±100 the full control effect)
Chain of Vitamin D3 receptor (Homo sapiens) (P11473 whole entry, looked up): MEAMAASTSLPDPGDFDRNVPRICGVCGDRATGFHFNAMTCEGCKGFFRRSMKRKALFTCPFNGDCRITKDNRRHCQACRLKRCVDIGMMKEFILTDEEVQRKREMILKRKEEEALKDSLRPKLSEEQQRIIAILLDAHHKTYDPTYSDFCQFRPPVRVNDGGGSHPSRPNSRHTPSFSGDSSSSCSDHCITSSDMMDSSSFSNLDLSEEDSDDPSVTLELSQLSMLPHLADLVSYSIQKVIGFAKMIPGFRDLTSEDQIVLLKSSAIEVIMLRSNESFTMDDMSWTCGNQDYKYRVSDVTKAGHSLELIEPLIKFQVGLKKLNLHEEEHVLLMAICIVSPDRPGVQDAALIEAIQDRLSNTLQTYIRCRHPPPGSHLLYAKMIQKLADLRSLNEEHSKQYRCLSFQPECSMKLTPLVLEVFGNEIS
Method in brief: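 In VDR-bla cells, compound-induced beta-lactamase expression is quantified by FRET substrate fluorescence. Treatment lasts 16 h at 37C; substrate develops 2 h at room temperature.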

[8] = qHTS assay to identify small molecule agonists of the vitamin D receptor (VDR) signaling pathway - cell viability counter screen (AID 743224); further: series mostly up to about 63 µM; on the % scale 0 is the no-effect control and ±100 the full control effect; nearly all actives have a fitted effect of over 50% in size
Method in brief: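 Plated VDR-bla cells (4 h, 37C) received compound, incubated 16 h, then LiveBLAzer substrate 2 h RT; CellTiter-Glo added afterwards, luminescence read at 30 min.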

[9] = qHTS assay to identify small molecule antagonists of the vitamin D receptor (VDR) signaling pathway - cell viability counter screen (AID 743225); further: on the % scale 0 is the no-effect control and ±100 the full control effect; nearly all actives have a fitted effect of over 50% in size
Method in brief: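 VDR-UAS-bla HEK 293T cells were plated and incubated 4 h at 37C, then dosed with compound plus 3 nM (final) 1-alpha,25-dihydroxyvitamin D3 for 16 h. After the 2 h beta-lactamase read, viability in the same wells was read as CellTiter-Glo luminescence after 30 min at room temperature.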

[10] = qHTS assay to identify small molecule agonists of the NFkB signaling pathway (AID 1159509; active means well fitted curve in the direction sought with a large enough effect in the signal ratio in the repeat runs, not every such curve was filed as active; the % refers to the signal ratio; further: series mostly up to about 61 µM; on the % scale 0 is the no-effect control and ±100 the full control effect)
Method in brief: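 NFkB-bla ME-180 cells with a beta-lactamase reporter under an NF-kB response element were plated overnight, treated with compounds in DMSO for 5 hr at 37 C, then loaded with FRET substrate for 1.5 hr at room temperature.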

[11] = qHTS assay to identify small molecule agonists of the NFkB signaling pathway - cell viability counter screen (AID 1159515; calls by dose curve; further: series mostly up to about 61 µM; on the % scale 0 is the no-effect control and ±100 the full control effect; nearly all actives have a fitted effect of over 55% in size)
Method in brief: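 Using the same wells as the NFkB reporter read, ME-180 NFkB-bla cells given compounds for 5 hr were assessed for viability via CellTiter-Glo, with luminescence taken after a 30 min room-temperature incubation.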

[12] = qHTS assay to identify small molecule agonists of the endoplasmic reticulum stress response signaling pathway (AID 1159516; active means well fitted activation curve with a large enough effect in the signal ratio in the repeat runs, not every such curve was filed as active; the % refers to the signal ratio; further: on the % scale 0 is the no-effect control and ±100 the full control effect)
Method in brief: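 An ESRE-bla HeLa cell assay: compounds were pin-transferred from DMSO onto overnight-plated cells and left 5 hr at 37 C. Substrate was then loaded for 2 hr at room temperature before reading fluorescence at 460 nm and 530 nm.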

[13] = qHTS assay to identify small molecule agonists of the endoplasmic reticulum stress response signaling pathway - cell viability counter screen (AID 1159517; calls by dose curve)
Method in brief: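 Cells, HeLa ESRE-bla; density, 1,500/well; dosing, 5 hr at 37 C, 5% CO2; readout, CellTiter-Glo luminescence after 30 min RT.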

[14] = qHTS assay to identify small molecule antagonists of the retinoid-related orphan receptor gamma (ROR-gamma) signaling pathway - cell viability counter screen (AID 1159520)
Method in brief: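 Cytotoxicity was read from cellular ATP (CellTiter-Glo luminescence) after 16 hr at 37 C with 1 uM doxycycline induction. The inducer was added 2 hr after compound transfer to Tet-on ROR gamma CHO cells.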

[15] = molecular target: Nuclear receptor ROR-gamma (Homo sapiens) (UniProt P51449); assay: qHTS assay to identify small molecule antagonists of the retinoid-related orphan receptor gamma (ROR-gamma) signaling pathway (AID 1159521)
Method in brief: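 Tet-on ROR-gamma CHO cells with ROR response element-luciferase reporter; compounds added 2 hr before 1 uM doxycycline induction, then 16 hr at 37 C. Antagonism scored as decreased ONE-Glo luminescence.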

[16] = qHTS assay to identify small molecule agonists of the AP-1 signaling pathway - cell viability counter screen (AID 1159525; calls by dose curve; further: nearly all actives have a fitted effect of over 55% in size)
Method in brief: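 Luminescent ATP readout (Cell Titer Glo, 30 min RT), normalised to DMSO and tetra n-octyl ammonium bromide controls. Cells were ME-180 AP-1-bla in 0.5% dialyzed FBS Opti-MEM, with a 5 h, 37 °C compound exposure.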

[17] = qHTS assay to identify small molecule agonists of the AP-1 signaling pathway (AID 1159526; calls by dose curve; further: on the % scale 0 is the no-effect control and ±100 the full control effect)
[18] = molecular target: Vitamin D3 receptor (Homo sapiens) (UniProt P11473); assay: qHTS assay to identify small molecule antagonists of the vitamin D receptor (VDR) signaling pathway (AID 743223; active means well fitted inhibition curve with a large enough effect in the signal ratio in the repeat runs, not every such curve was filed as active; the % refers to the signal ratio; further: on the % scale 0 is the no-effect control and ±100 the full control effect)
Method in brief: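 VDR-bla cells were treated with compound plus 3 nM final 1alpha,25-dihydroxyvitamin D3 for 16 h at 37C. Beta-lactamase reporter read by B/G FRET substrate fluorescence after 2 h at room temperature. qHTS format.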

[19] = molecular target: Peroxisome proliferator-activated receptor delta (Homo sapiens) (UniProt Q03181); assay: qHTS assay to identify small molecule antagonists of the peroxisome proliferator-activated receptor delta (PPARd) signaling pathway (AID 743215; active means well fitted inhibition curve with a large enough effect in the signal ratio in the repeat runs, not every such curve was filed as active; the % refers to the signal ratio)
Method in brief: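 HEK293H UAS-bla, PPARd; agonist L165041 300 nM final with cpd in DMSO; 37 C 17 h; FRET substrate, RT 2 h; fluorescence intensity.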

NS(=O)(=O)c1ccc(NC(=O)CCC(=O)O)cc1
inactive: outcome [1] | outcome [2] | outcome [3] | Potency [4] | Potency [5] | outcome [6] | outcome [7] | Potency [8] | outcome [9] | outcome [10] | outcome [11] | outcome [12] | Potency [13] | outcome [14] | outcome [15] | outcome [16] | outcome [17]

OCCC(F)(F)C(F)(F)C(F)(F)C(F)(F)C(F)(F)C(F)(F)C(F)(F)C(F)(F)F
inactive: outcome [1] | outcome [2] | outcome [3] | Potency [4] | outcome [6] | outcome [7] | outcome [18] | Potency [8] | outcome [9] | outcome [10] | outcome [11] | outcome [12] | Potency [13] | outcome [14] | outcome [15] | outcome [16] | outcome [17]

O=C1CCCC(=O)O1
inactive: outcome [1] | outcome [2] | Potency [4] | outcome [6] | outcome [7] | outcome [18] | Potency [8] | outcome [10] | outcome [11] | outcome [12] | Potency [13] | outcome [14] | outcome [15] | outcome [16] | outcome [17]

O=C1c2cccc3c2[C@H](CCC3)CN1[C@@H]1CN2CCC1CC2
inactive: outcome [1] | outcome [2] | outcome [19] | Potency [4] | outcome [6] | outcome [7] | outcome [18] | Potency [8] | outcome [9] | outcome [10] | outcome [11] | outcome [12] | Potency [13] | outcome [14] | outcome [15] | outcome [16] | outcome [17]

Cc1ccsc1/C=C/C1=NCCCN1C
inactive: outcome [1] | outcome [2] | outcome [3] | Potency [5] | outcome [6] | outcome [7] | outcome [18] | Potency [8] | outcome [9] | outcome [10] | outcome [11] | outcome [12] | Potency [13] | outcome [14] | outcome [15] | outcome [16] | outcome [17]

CC1(C)S[C@@H]2[C@H](N=CN3CCCCCC3)C(=O)N2[C@H]1C(=O)O
inactive: outcome [1] | outcome [2] | outcome [19] | Potency [4] | outcome [6] | outcome [7] | outcome [18] | Potency [8] | outcome [10] | outcome [11] | outcome [12] | Potency [13] | outcome [14] | outcome [15] | outcome [16] | outcome [17]

COC(=O)C1CC(=O)C(C(=O)OC)CC1=O (stereo not given)
inactive: activity change, negative = cytotoxicity [1] -4.27% [at 5.95 µM] | activation [2] 3.55% [at 5.95 µM] | ratio activity, negative = inhibition [19] -19.7% [at 6.26 µM] | viability change, negative = cytotoxic [4] 25% [at 5.95 µM] | activity change, negative = cytotoxicity [6] -3.4% [at 5.95 µM] | activity change, negative = inhibition [18] 0.852% [at 6.95 µM] | viability change, negative = cytotoxic [9] 3.99% [at 6.95 µM] | activation [10] 0.23% [at 6.95 µM] | activity, negative = cytotoxic [11] 4.94% [at 6.95 µM] | activation [12] 4.12% [at 6.95 µM] | activity change, negative = cytotoxicity [13] 4.71% [at 6.95 µM] | activity, negative = cytotoxicity [14] 6.36% [at 8.39 µM] | activity change, negative = inhibition [15] 0.663% [at 8.39 µM] | viability change, negative = cytotoxic [16] 2.24% [at 6.97 µM] | activation [17] 1.04% [at 6.97 µM]

CN=C(NC#N)Nc1ccc(C2=NNC(=O)CC2C)cc1 (stereo not given)
inactive: outcome [1] | outcome [2] | outcome [3] | Potency [4] | outcome [6] | outcome [7] | outcome [18] | Potency [8] | outcome [10] | outcome [11] | outcome [12] | Potency [13] | outcome [14] | outcome [15] | outcome [16] | outcome [17]
